For some of these results: Measured potencies and affinities stand elsewhere.
Legend:
Design in all cases: scale not given: direction of the effect not stated beside the values
[1] = biological target: Protein translocase subunit SecA (Escherichia coli (strain K12)) (UniProt P10408); assay: Assay to Identify E. coli SecA ATPase Inhibitors; assay type: functional; settings: 30 µM
[2] = biological target: T1, Ubiquitin-activating enzyme e1, putative (Leishmania donovani (strain BPK282A1)) (UniProt E9BSI1); assay: Leishmania donovani Ubiquitin Activating Enzyme (LdE1); assay type: functional; settings: 30 µM
T1 sequence (whole entry): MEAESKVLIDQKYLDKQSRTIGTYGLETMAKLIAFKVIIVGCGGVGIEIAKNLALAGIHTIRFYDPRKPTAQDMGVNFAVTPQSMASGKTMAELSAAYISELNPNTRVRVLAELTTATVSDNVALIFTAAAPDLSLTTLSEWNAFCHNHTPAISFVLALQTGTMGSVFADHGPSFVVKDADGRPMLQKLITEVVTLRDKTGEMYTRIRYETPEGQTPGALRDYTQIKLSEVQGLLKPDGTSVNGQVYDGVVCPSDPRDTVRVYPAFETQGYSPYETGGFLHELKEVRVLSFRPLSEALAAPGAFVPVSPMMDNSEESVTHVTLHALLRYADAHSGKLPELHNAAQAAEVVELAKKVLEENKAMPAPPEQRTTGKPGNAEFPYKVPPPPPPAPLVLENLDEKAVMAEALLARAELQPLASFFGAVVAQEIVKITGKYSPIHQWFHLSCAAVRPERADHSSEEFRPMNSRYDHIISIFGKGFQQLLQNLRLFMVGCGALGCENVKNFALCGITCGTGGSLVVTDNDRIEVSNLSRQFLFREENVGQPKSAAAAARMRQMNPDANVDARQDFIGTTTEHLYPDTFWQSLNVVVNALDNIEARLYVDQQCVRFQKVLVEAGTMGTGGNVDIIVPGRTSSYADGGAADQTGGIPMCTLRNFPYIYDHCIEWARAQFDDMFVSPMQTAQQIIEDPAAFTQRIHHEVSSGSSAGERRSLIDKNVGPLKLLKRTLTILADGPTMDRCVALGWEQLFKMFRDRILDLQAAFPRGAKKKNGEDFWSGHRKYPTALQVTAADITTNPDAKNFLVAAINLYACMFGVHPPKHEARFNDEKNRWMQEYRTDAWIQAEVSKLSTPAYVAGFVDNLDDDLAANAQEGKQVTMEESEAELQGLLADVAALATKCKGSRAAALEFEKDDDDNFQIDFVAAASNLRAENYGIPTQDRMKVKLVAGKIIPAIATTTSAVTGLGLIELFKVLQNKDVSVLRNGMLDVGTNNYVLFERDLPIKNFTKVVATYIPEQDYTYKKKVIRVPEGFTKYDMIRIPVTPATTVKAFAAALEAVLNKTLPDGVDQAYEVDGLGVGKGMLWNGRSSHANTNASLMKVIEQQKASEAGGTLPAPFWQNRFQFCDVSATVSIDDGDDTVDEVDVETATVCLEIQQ

[3] = biological target: AMP-activated protein kinase, AMPK (Homo sapiens) (UniProt P54646+O43741+P54619+Q9UGJ0+Q9Y478+Q13131+Q9UGI9); assay: AMP-dependent Kinase enzyme assay. An in vitro enzyme assay that detects ADP turnover that is directly proportional to AMPK activity. This uses naive AMPK that is activated during the assay with MK-8722; assay type: functional; settings: 30 µM
[4] = biological target: Sialic acid-binding Ig-like lectin 9 (Homo sapiens) (UniProt Q9Y336); assay: Hs-Siglec9 ALPHAscreen SOP 20170721; settings: 10 µM
Chain of Sialic acid-binding Ig-like lectin 9 (Homo sapiens) (Q9Y336 whole entry): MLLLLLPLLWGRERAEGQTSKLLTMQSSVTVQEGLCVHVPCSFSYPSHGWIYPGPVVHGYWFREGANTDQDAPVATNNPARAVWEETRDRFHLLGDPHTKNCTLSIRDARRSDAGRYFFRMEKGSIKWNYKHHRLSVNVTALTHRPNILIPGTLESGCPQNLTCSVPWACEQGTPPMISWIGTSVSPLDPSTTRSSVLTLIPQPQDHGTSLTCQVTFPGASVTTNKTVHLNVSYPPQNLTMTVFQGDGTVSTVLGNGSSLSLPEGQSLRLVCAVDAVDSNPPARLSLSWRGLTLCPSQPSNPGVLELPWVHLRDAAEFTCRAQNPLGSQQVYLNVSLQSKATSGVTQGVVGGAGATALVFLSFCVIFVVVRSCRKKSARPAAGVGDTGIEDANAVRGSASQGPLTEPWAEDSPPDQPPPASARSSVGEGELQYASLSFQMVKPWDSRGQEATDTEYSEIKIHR

Trypanosoma cruzi = assay: Trypanosoma cruzi phosphomannomutase and mannose-1-phosphate guanylyltransferase assay; assay type: functional; settings: 10 µM
[5] = biological target: T2, Arginase-2, mitochondrial (Homo sapiens) (UniProt P78540); assay: in vitro enzyme assay to detect the production of urea directly proportional to the activity of Arginase II; assay type: functional; settings: 33.3 µM; note: in the data most compounds retested in dose-response had high values
T2 sequence (whole entry): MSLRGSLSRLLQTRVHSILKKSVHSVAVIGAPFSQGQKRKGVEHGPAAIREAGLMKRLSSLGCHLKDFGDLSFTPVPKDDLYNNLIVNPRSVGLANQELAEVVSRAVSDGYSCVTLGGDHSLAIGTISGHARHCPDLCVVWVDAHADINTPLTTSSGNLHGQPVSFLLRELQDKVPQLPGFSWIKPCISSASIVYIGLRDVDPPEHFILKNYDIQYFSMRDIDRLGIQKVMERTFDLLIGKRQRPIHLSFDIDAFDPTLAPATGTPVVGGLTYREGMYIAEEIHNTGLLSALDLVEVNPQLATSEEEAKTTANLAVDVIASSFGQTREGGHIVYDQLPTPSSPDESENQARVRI

[6] = biological target: T3, Proteasome subunit beta (Trypanosoma cruzi) (UniProt O96673); assay: Trypanosoma cruzi proteasome chymotrypsin-like activity (TcProtChymo) assay.; note: in the data most compounds retested in dose-response had high values; assay type: functional; settings: 9.37 µM
T3 sequence (whole entry): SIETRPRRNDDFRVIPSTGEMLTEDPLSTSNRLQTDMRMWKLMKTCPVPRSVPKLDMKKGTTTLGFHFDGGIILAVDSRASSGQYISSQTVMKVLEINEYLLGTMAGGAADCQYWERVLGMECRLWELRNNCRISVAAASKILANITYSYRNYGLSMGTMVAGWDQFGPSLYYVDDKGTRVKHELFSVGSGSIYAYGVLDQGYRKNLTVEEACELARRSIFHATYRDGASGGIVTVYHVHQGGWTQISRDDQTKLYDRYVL

Homo sapiens = species: Homo sapiens; assay: To identify inhibition of the IFN signalling (Jak-Stat) pathway via expression of an eGFP reporter gene under the control of an IFN-stimulated response element (ISRE) containing MxA promoter.; assay type: functional; settings: 30 µM
[7] = biological target: T4, Tyrosyl-tRNA synthetase, putative (Trypanosoma cruzi (strain CL Brener)) (UniProt Q4DSP6); assay: Trypanosoma cruzi tyrosyl tRNA synthetase (TcYRS) _High Tyrosine SOP; assay type: functional; settings: 30 µM; note: in the data most compounds retested in dose-response had high values
T4 sequence (whole entry): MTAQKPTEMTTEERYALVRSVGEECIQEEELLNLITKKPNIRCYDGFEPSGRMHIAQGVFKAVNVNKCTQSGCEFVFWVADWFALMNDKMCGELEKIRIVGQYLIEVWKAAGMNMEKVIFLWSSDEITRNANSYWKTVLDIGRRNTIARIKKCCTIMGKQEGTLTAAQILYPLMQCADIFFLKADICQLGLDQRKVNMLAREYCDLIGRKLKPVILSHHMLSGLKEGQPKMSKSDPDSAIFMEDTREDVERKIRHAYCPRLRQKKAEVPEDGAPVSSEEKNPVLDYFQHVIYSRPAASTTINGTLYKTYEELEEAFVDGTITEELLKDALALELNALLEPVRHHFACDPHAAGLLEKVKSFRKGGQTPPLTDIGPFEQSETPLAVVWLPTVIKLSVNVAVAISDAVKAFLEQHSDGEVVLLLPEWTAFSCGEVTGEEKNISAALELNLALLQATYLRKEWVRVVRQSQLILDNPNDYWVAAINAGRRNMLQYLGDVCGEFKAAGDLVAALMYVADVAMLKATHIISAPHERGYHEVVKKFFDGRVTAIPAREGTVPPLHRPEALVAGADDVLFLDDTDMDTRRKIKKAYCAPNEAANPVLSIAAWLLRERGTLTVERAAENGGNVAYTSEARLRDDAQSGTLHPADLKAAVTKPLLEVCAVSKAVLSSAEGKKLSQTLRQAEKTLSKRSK

[8] = biological target: T4, Tyrosyl-tRNA synthetase, putative (Trypanosoma cruzi (strain CL Brener)); assay: Trypanosoma cruzi tyrosyl tRNA synthetase (TcYRS) SOP; assay type: functional; settings: 30 µM
[9] = biological target: Chromo domain-containing protein 1 (Saccharomyces cerevisiae (strain ATCC 204508 / S288c) (Baker's yeast)) (UniProt P32657); assay: ScCHD-1 Enzyme Inhibition Assay; assay type: functional; settings: 30 µM; note: in the data most compounds retested in dose-response had high values
Chain of Chromo domain-containing protein 1 (Saccharomyces cerevisiae (strain ATCC 204508 / S288c) (Baker's yeast)) (P32657 whole entry, the tested form may be a part): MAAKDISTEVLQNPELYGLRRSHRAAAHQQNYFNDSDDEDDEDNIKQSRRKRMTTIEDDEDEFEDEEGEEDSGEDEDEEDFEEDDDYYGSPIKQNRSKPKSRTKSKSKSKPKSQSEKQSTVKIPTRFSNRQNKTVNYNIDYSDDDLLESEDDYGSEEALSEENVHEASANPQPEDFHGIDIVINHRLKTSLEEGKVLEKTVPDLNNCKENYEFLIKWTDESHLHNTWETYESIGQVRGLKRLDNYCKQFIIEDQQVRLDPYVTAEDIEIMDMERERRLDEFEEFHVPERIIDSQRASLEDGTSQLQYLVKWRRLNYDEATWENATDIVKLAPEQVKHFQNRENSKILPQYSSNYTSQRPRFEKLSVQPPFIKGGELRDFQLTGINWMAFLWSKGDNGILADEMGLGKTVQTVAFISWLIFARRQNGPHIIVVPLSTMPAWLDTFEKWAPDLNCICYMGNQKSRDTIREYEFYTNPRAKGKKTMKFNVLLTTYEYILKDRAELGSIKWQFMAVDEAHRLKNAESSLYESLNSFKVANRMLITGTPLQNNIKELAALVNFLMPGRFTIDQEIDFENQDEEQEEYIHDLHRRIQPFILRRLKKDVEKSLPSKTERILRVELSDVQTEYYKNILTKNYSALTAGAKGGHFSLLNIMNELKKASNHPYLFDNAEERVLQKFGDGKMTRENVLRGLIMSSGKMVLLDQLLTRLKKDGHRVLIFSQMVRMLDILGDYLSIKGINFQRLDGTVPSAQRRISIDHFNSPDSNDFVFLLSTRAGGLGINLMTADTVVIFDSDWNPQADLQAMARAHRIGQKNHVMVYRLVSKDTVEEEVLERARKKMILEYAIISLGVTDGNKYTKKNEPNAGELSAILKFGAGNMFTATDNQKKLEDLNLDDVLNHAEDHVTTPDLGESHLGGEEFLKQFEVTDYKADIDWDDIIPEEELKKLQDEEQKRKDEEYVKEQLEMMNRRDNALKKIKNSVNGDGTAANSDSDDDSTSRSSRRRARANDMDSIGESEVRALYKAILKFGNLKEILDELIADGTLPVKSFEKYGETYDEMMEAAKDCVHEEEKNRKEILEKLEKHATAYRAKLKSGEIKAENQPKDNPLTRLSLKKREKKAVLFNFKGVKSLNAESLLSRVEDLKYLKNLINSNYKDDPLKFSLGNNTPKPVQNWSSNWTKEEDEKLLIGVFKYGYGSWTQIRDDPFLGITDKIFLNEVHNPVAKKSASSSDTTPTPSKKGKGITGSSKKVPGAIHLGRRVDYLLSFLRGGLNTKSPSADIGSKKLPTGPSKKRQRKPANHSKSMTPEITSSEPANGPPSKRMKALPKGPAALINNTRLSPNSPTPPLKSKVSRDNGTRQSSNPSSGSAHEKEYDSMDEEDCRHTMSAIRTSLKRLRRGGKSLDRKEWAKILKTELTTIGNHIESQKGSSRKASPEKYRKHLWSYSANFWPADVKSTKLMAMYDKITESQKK

Chain of Protein translocase subunit SecA (Escherichia coli (strain K12)) (P10408 whole entry): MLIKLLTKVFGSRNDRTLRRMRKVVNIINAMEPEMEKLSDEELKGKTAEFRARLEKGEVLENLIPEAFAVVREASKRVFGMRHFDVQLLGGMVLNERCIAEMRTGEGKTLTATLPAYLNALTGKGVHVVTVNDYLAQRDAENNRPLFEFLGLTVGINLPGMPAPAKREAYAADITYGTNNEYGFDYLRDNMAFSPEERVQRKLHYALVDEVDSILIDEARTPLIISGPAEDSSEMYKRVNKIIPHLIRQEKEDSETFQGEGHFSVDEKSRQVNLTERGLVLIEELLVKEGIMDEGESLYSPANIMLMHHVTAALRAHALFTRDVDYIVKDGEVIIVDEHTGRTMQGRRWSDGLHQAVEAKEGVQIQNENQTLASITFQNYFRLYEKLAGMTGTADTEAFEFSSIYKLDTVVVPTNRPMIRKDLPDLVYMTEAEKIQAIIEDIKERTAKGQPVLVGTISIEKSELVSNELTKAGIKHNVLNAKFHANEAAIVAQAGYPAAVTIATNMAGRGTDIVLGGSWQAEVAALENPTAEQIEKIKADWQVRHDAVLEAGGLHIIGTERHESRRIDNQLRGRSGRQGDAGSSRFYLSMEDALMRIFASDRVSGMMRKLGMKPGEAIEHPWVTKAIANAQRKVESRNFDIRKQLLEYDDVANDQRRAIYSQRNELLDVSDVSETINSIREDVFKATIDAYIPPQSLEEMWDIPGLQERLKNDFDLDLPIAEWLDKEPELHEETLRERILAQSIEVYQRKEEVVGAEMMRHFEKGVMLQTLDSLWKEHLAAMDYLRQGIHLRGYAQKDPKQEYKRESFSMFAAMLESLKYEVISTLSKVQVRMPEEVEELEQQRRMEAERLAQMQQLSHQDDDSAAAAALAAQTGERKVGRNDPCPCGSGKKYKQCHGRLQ

Row | SMILES | Percent Effect [1] [%] | Percent Effect [2] [%] | Percent Effect [3] [%] | Percent Effect [4] [%] | Percent Effect (Trypanosoma cruzi) [%] | Percent Effect [5] [%] | Percent Effect [6] [%] | Percent Effect (Homo sapiens) [%] | Percent Effect [7] [%] | Percent Effect [8] [%] | Percent Effect [9] [%]
1 | Cc1cnc(NC(=O)N2CCCC2)s1 | -4.49 | 2.7 | -1.71 | 2.98 | 8.5 | -0.744 | 15.4 | 6.72 | 1.07 | 3.7 | 1.48
2 | O=C(C1SCCc2sccc21)N1CCN(CCO)CC1 (stereo not given) | -6.92 | 16.2 | -1.14 | 33.4 | 2.34 | 22.5 | 17.7 | 11.7 | -3.96 | 15.8 | -3.8
3 | CC(C)Oc1cccc(CNC(=O)NC(C)(C(=O)O)c2ccco2)c1 (stereo not given) | -2.82 | 13.2 | -1.29 | 13.7 | 3.08 | -1.08 | -2.79 | -7.9 | 9.36 | 18.5 | -0.593
4 | CN(CC1CCCCO1)C(=O)c1ccnc(OC2CCC2)c1 (stereo not given) | 3.17 | 0 | -6.16 | 1.71 | 6.18 | 10.9 | 8.62 | 29.6 | -1.59 | 0 | -2.67
5 | Cc1csc(N2CCCN(C(=O)C3(C#N)CCCCC3)CC2)n1 | -0.0182 | -2.63 | 4.54 | -2.41 | -0.188 | 0.766 | -3.34 | -13.6 | 0.49 | -2.44 | 10.4
6 | COc1c(CNC(c2nccn2C)C(C)C)c(C)nn1C (stereo not given) | 1.37 | -5.26 | 0.924 | 13.8 | -2.07 | -2.68 | 2.84 | -7.86 | 6.37 | 0 | 4.67
7 | COCCN1CCC(NCc2ccc(C#N)cc2)C1 (stereo not given) | -8.38 | 0 | -5.29 | 8.39 | 9.55 | 4.98 | 1.86 | 2.29 | 8.74 | 21.9 | -10.6
8 | COCc1ccccc1CNCc1c(C)nn(C)c1N(C)C | -5.19 | 10.8 | -41.2 | 6.46 | -0.849 | 0 | -5.04 | -1.56 | 9.36 | 6.17 | -5.6
9 | Cc1c[nH]c(CN(C)c2nc(C3CCCC3)nc3c2cnn3C)n1 | -3.47 | 1.39 | 3.98 | -7.75 | -3.01 | 2.21 | 3.68 | -3.43 | 0 | 2.56 | -2.96
10 | CC(NC(=O)NCCCc1n[nH]c(N)c1C#N)c1ccccc1 (stereo not given) | -5.52 | 22.8 | 48.4 | -3.62 | 3.68 | -11.8 | 14.8 | 7.81 | 6.4 | 24.1 | -5.91
11 | CCNc1cc2c(nn1)CCN(C(=O)c1ccnc(N(C)C)c1)C2 | -2.5 | 5.26 | -29.5 | 4.93 | 9.21 | 4.98 | 5.01 | -24.9 | 4.41 | 4.88 | -5.51
12 | COC(=O)c1cc(C(=O)N2CCOCC2(C)C)n(-c2ccccc2)n1 | -2.65 | 7.89 | 4.52 | 4.64 | 6.2 | -6.13 | 0 | -3.57 | 4.41 | 17.1 | -9.02
13 | Cc1ccc(C(=O)N(C)Cc2cscn2)c(=O)[nH]1 | -6.94 | 15.8 | -3.33 | 3.04 | 2.24 | 1.18 | 4.31 | 1.38 | 4.25 | 2.6 | -6.33
14 | O=C(CCCc1cn[nH]c1)N1CCOCC(O)C1 (stereo not given) | -5.63 | 0 | -4.88 | -7.04 | 0 | -0.455 | 5.86 | -11.9 | 5.38 | 10 | -3.63
15 | COc1ccc(C2Nc3ccccc3C3=NCCCN32)cc1OC (stereo not given) | -5.46 | -2.67 | 8.31 | -1.83 | -0.787 | -1.63 | -2.91 | 11.5 | 0 | 1.28 | -8.33
16 | COCCOc1ccc(NC(=O)C2CCCN(C(N)=O)C2)cn1 (stereo not given) | -4.58 | 7.59 | 0.0742 | 4.56 | -6.33 | 1.52 | 5.82 | 22.6 | -0.493 | -1.27 | -5.42
17 | CC(C)CCc1noc(CN2CCCN(C(=O)c3ccco3)CC2)n1 | -5.45 | -8.22 | -0.00644 | 4.33 | 2.38 | -11.2 | 3.68 | 7.02 | 3.12 | 3.7 | -3.57
18 | CCc1nc(C2CCCN2CC(=O)Nc2sc(C)c(C)c2C)no1 (stereo not given) | -2.85 | -5.2 | 3.9 | 11.2 | 1.69 | -1.42 | -8.11 | 11.2 | 13.6 | 14.6 | -1.21
19 | COc1ccc(CN2CCCC3(CCN(c4ccsc4)C3=O)C2)cc1 (stereo not given) | -1.81 | 0 | 5.65 | 2.16 | -5.32 | 3.96 | 6.78 | 21.2 | 2.13 | 3.85 | -0.303
20 | O=C(N1CCCO1)[C@@]12CCO[C@@H]1CCN(C1CCCCC1)C2 | -5.99 | 16 | -8.58 | 1.15 | 0 | -50.7 | 4.96 | -2.54 | -105 | 15 | -10.2

— ChEMBL document CHEMBL3988442, “University of Dundee, Small-Polar-MMV Screening Library” (2021)
